Assay results: PubChem BioAssay (EPA / NIEHS)
Values joined by “and” are separate entries in the source; they are usually repeats but may differ in a detail not shown here. Equal entries are not always repeated. Inconclusive results are not listed. Some compounds were tested as several samples or in several runs, with calls that do not always agree. Active and inactive are the calls of the source. How the source made its calls: active means hit-call score of the fitted dose curve at least 0.9, where 1 is the maximum; inconclusive means response in the unintended direction; inactive means score below 0.9.

molecular target: Cellular tumor antigen p53 (Homo sapiens) (UniProt P04637); test: TOX21_p53_BLA_p3_ratio: Tox21 HCT-116 p53 Agonism Beta-lactamase Assay, Ratio, Phase 3 (AID 2283596)
Source text: TOX21_p53_BLA_p3 is a cell-based, single-readout assay that uses HCT116, a human intestinal cell line, […] in a 1536-well plate.TOX21_p53_BLA_p3_ratio is an assay readout measuring reporter gene via receptor activity and designed using inducible reporter (beta lactamase induction) detected with GAL4 b-lactamase reporter gene. The signal is derived from the ratio of cleaved (ch2) to uncleaved (ch1) reporter gene substrate used as the measure of target activity.Data from the assay component TOX21_p53_BLA_p3_ratio was analyzed into 1 assay endpoint. This assay endpoint, TOX21_p53_BLA_p3_ratio, was analyzed in the positive analysis fitting direction relative to DMSO as the negative control and baseline of activity. Using a type of inducible reporter, gain-of-signal activity can be used to understand changes in the reporter gene as they relate to the gene TP53. Furthermore, this assay endpoint can be referred to as a primary readout, because this assay has produced multiple assay endpoints where this ratio serves a reporter gene function to understand target activity. To generalize the intended target to other relatable targets, this assay endpoint is annotated to the DNA binding intended target family, where the subfamily is tumor suppressor.
Thawing Method: Place 14 mL of pre-warmed thaw medium into a 15 mL of conical tub. Remove the vial of cells to be thawed from liquid nitrogen and thaw rapidly by placing at 37C in a water bath with gentle agitation for 1-2 minutes. Decontaminate the vial by wiping with 70% ethanol before opening in a biological safety cabinet. Transfer the vial contents drop-wise into 14 mL of thaw medium in a sterile 15-mL conical tub. Centrifuge cells at 900 rpm for 4 minutes and resuspend in thaw medium. Transfer contents to the T75 tissue culture flask containing Thaw Medium and place flask in a humidified 37C/5% CO2 incubator. Switch to growth medium at first passage.Propagation Method: Aspirate medium, rinse once in DPBS, add 0.25% Trypsin/EDTA and swirl to coat the cell evenly. Add an equal volume of Growth Medium to inactivate Trypsin after 2-3 minutes incubation at 37C. Centrifuge cells at 900 rpm for 4 minutes and resuspend in growth medium. Cell should be passage or fed at least twice a week.Assay Protocol: Harvest cells from culture in growth medium and resuspend in assay medium. 2.2 Dispense 4000 cells/5 uL/well into 1536-well black/clear bottom plates using a Multidrop dispenser. After the cells were incubated at 37C for 5 hours, 23 nL of compounds dissolved in DMSO were transferred to the assay plate by a PinTool resulting in a 217-fold dilution. Incubate the plates for 16 hours at 37C, 5% CO2. Add 1 uL of 6X LiveBLAzer FRET B/G (CCF4-AM) Substrate Mixture to each well using a BioRAPTR dispenser and incubate the plates at room temperature for 2 hours. Measure fluorescence intensity at 460 and 530 nm emission and 405 nm excitation by an Envision detector. Data is expressed as the ratio of 460nm/530nm emissions. Add 4 uL of Cell-titer Glo to each well using BioRAPTR and incubate the plates at room temperature for 2 hours. Measure fluorescence intensity by a VewLux plate reader.

Chain of Cellular tumor antigen p53 (Homo sapiens) (P04637 whole entry, looked up, the tested form may be a part): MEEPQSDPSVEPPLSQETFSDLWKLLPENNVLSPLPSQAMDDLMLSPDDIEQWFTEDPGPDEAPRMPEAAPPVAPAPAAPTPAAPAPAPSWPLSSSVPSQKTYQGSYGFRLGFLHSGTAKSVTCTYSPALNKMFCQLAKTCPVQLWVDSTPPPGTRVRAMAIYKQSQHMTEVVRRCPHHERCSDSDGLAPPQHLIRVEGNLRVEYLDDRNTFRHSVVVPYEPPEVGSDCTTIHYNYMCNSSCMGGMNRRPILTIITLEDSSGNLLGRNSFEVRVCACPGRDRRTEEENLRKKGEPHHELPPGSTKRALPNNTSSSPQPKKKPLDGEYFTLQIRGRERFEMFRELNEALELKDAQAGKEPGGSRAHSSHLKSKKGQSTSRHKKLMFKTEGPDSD

Question: For c1nc[nH]n1, which outcome is on record?
Answer: The outcome was “inactive”.

Question: CCN(CC)c1ccccc1 was tested. Which outcome did it give?
Answer: Its outcome is “inactive”.

Question: FC(F)(F)c1ccc(Cl)cc1 was tested. Which outcome did it give?
Answer: Its outcome is “inactive”.

Question: How did the outcome turn out when ClC(Cl)(Cl)c1ccccc1 was run?
Answer: Its outcome is “inactive”.

Question: How did the outcome turn out when O=P(Oc1ccccc1)(Oc1ccccc1)Oc1ccccc1 was run?
Answer: The outcome was “inactive”.

Question: With O=[N+]([O-])c1ccccc1 as the compound, how does the outcome read?
Answer: Its outcome is “inactive”.

Question: Which outcome does the source give for CC(Cc1ccc(OCC(=O)O)cc1)NCC(O)c1csc(C(F)(F)F)n1 (stereo not given) here?
Answer: Its outcome is “inactive”.

Question: How did the outcome turn out when CCC(C)(C)c1ccc(O)cc1 was run?
Answer: Its outcome is “inactive”.

Question: CC(C)Nc1ccc(Nc2ccccc2)cc1 was tested. Which AC50 did it give?
Answer: Its AC50 is 66.1 µM (active) and 76.4 µM (active) and 31.5 µM (active).

Question: c1ccc2c(c1)sc1ccccc12 was tested. Which outcome did it give?
Answer: The outcome was “inactive”.

Question: Which outcome does the source give for CO/N=C(/C(=O)OC)c1ccccc1COc1ccccc1C here?
Answer: The outcome was “inactive”.

Question: For Cc1ccc(N)cc1N, which outcome is on record?
Answer: Its outcome is “inactive”.

Question: For c1cc2c3c(cccc3c1)CC2, which outcome is on record?
Answer: Its outcome is “inactive”.

Question: Which outcome does the source give for Cc1ccc2c(c1N)C(=O)c1ccccc1C2=O here?
Answer: The outcome was “inactive”.

Question: How did the outcome turn out when Nc1ccc(Cl)cc1 was run?
Answer: The outcome was “inactive”.

Question: Which outcome does the source give for COP(=O)(O)OC here?
Answer: Its outcome is “inactive”.

Question: CC(=O)CCc1ccc2c(c1)OCO2 was tested. Which outcome did it give?
Answer: The outcome was “inactive”.

Question: With CCOC(=O)c1ccccc1C(=O)OCC as the compound, how does the outcome read?
Answer: Its outcome is “inactive”.

Question: How did the outcome turn out when C=CC(=O)OCC(CC)(COC(=O)C=C)COC(=O)C=C was run?
Answer: Its outcome is “inactive”.

Question: For CCCCN(CC)C(=O)SCCC, which outcome is on record?
Answer: Its outcome is “inactive”.

Question: Which outcome does the source give for CCCCOCC1CO1 (stereo not given) here?
Answer: The outcome was “inactive”.

Question: With CCOP(=S)(S)OCC as the compound, how does the outcome read?
Answer: Its outcome is “inactive”.

Question: How did the outcome turn out when Cc1cccc(N)c1 was run?
Answer: Its outcome is “inactive”.

Question: How did the outcome turn out when C=C(C)C(=O)OCC1CO1 (stereo not given) was run?
Answer: The outcome was “inactive”.

Question: c1ccc2c(c1)Nc1ccccc1S2 was tested. Which outcome did it give?
Answer: Its outcome is “inactive”.

Question: CC(C)(C)OOC(C)(C)C was tested. Which outcome did it give?
Answer: The outcome was “inactive”.

Question: How did the outcome turn out when O=c1[nH]c2ccccc2c(=O)o1 was run?
Answer: The outcome was “inactive”.

Question: Which outcome does the source give for CCC1(c2ccccc2)C(=O)N=C(O)NC1=O (stereo not given) here?
Answer: Its outcome is “inactive”.

Question: For CCOP(=S)(OCC)SCn1nnc2ccccc2c1=O, which outcome is on record?
Answer: Its outcome is “inactive”.

Question: With OCC1CO1 (stereo not given) as the compound, how does the outcome read?
Answer: The outcome was “inactive”.

Question: How did the outcome turn out when CCN(CC)C1CCCCC1 was run?
Answer: The outcome was “inactive”.

Question: With O=C(CBr)OCc1ccccc1 as the compound, how does the outcome read?
Answer: The outcome was “inactive”.

Question: How did the outcome turn out when ClC1=C(Cl)C2(Cl)C3C(Cl)C(Cl)CC3C1(Cl)C2(Cl)Cl (stereo not given) was run?
Answer: The outcome was “inactive”.

Question: And the AC50?
Answer: The AC50 was 86.1 µM (active).

Question: NNC(N)=S was tested. Which outcome did it give?
Answer: Its outcome is “inactive”.

Question: With CCOS(=O)(=O)OCC as the compound, how does the outcome read?
Answer: The outcome was “inactive”.

Question: For O=NN1CCCC1, which outcome is on record?
Answer: Its outcome is “inactive”.

Question: Nc1ccc2ccccc2c1 was tested. Which outcome did it give?
Answer: The outcome was “inactive”.

Question: Which outcome does the source give for [N-]=[N+]=[N-] here?
Answer: The outcome was “inactive”.

Question: Which AC50 does the source give for CC1(C)CN=C(NN=C(/C=C/c2ccc(C(F)(F)F)cc2)/C=C/c2ccc(C(F)(F)F)cc2)NC1 here?
Answer: The AC50 was 39.5 µM (active).
